Screening data (PubChem BioAssay)
ALR H2O2 inh = inhibitors of human ALR sulfhydryl oxidase, primary screen, biochemical, H2O2 detection, HRP-luminol luminescence, single point. hit rate 3.8% among 290,000. purified ALR, DTT oxidation. AID 485317, 2010. inhibition, % (test concentration not listed);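 active = mean replicate inhibition above about 79%, with every replicate also reaching it, limit read from the data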
Target sequence (P55789 whole entry, looked up): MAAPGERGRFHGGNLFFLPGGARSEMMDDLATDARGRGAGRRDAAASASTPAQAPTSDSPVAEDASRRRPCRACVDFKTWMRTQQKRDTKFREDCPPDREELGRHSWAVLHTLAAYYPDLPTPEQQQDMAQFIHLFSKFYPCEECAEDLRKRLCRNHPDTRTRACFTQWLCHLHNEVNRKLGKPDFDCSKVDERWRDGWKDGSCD
Efflux pump inh = inhibitors of Candida efflux pumps in yeast, primary screen, S. cerevisiae, Nile Red, multiplex; S. cerevisiae Candida pump triplex; inhibition, % at 10 µM; hit rate 0.44% among 330,000; AID 485275, 2010;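 active = plate passing quality check with inhibition over a set limit, or well fluorescence over plate mean plus 4 SD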;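 also: Nile Red retained in pooled yeast measured as flow cytometry median fluorescence; 0% = buffer negative control and 100% = Enniatin B positive control; higher means more Nile Red kept so more efflux inhibition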
AHR act = AHR activators, primary screen, cell-based, luminescence, luciferase reporter, human | activation, % at 5 µM | AHR-responsive luciferase reporter cells | Aryl hydrocarbon receptor (Homo sapiens), P35869 | hit rate 2.5% among 320,000; in the data active = activation above about 47%;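 also: 0% = vehicle wells and 100% = reference agonist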
VLA-4 inh = inhibition in human VLA-4 binding assay, primary screen, VLA-4 allosteric modulator project, MLPCN library, flow cytometry, VLA-4 expressing cells | Integrin alpha-4 (Homo sapiens), P13612 | ligand binding flow cytometry | inhibition, % (about 7 µM as worked out from the volumes in the protocol) | hit rate 0.2% among 330,000 | AID 2557, 2010; in the data active = inhibition above about 50%
A1 inh = caspase 3/7 activation in MEF A1-2A-BIM cells, primary screen, A1 inhibitor project, cell-based, luminescence, HTS; Caspase-Glo 3/7 luminescence, 3 h; percent of clofoctol response, vehicle zero; caspase activation, % (concentration not given with the values); hit rate 0.066% among 330,000;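 active = over half of replicate activation scores above 10%, or exactly half above 10 with the replicate mean above 10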
Mot1-301 SUMO = yeast Mot1-301 growth rescue at high temperature, primary screen, SUMOylation pathway inhibitor project, S. cerevisiae, ATP luminescence, 38.5C; S. cerevisiae Mot1-301 growth rescue; percent above DMSO median, 100 means doubled; growth rescue, % at 18.8 µM; hit rate 1% among 320,000; AID 2716, 2010;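 active = every valid replicate shows activation above 250% relative to neutral control wells; inactive = the rest, any valid replicate at or below 250%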;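 also: OY570 slx delta 5 strain wells were the positive control but not used for scaling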
* = called active by the depositor; nt = no result given; + = active, no number. This is a sample that favours compounds with a hit; in the whole collection about 7.2% have one here.

SMILES | ALR H2O2 inh | Efflux pump inh | AHR act | VLA-4 inh | A1 inh | Mot1-301 SUMO
COc1cccc(CNC(=O)c2ccccc2C(=O)NC(C)(C)C(=O)NCc2cccc(OC)c2)c1 | 0 | 0 | 0 | -2 | -1 | -14
COc1ccc2[nH]c3c(=O)n(Cc4ccc(C(=O)N5CCCC5)cc4)c(=S)[nH]c3c2c1 | 1 | 0 | 0 | -11 | -3 | -14
CCCCc1ccc(NC(=S)Nc2ccc(Cl)c(S(=O)(=O)N(C)C)c2)cc1 | nt | 1 | 1 | -13 | -1 | -11
O=C(CCN1C(=O)/C(=C/c2ccc(F)cc2)SC1=S)NCCc1cnc[nH]1 | 98* | 0 | 0 | 7 | 0 | -4
Cc1ccc(N/C=C/C(=O)c2ccccc2)cc1Br | -18 | 0 | 55* | 16 | -7 | -14
Cc1cc2nc(C3CCN(Cc4nnnn4Cc4ccccc4)CC3)[nH]c2cc1C | 0 | 0 | 54* | 8 | 1 | 9
O=C(Nc1ccc2c(c1)OCCO2)c1cc2sccc2n1Cc1ccc(F)cc1 | -6 | 0 | 64* | -6 | -1 | 238
CCc1nc(CN2CCCC(C(=O)c3ccc4c5c(cccc35)CC4)C2)c(C)[nH]1 (centres undefined) | -20 | 0 | 4 | 6 | 0 | -8
CC(=O)c1sc(-c2ccccc2)cc1N | 22 | 0 | 20 | 2 | -2 | 1
CCC(=O)Nc1ccccc1C(=O)C(=O)Nc1ccccc1 | 0 | 0 | 8 | 0 | 0 | 4
CC(C)(C)c1ccc(/C=N/Nc2ccc(C(=O)O)cc2)cc1 | nt | 0 | -8 | 3 | -8 | -9
O=C(Nc1ccc(O)cc1)c1cc2n(n1)C(C(F)(F)F)CC(c1ccco1)N2 (centres undefined) | 99* | 0 | -2 | -5 | 0 | -8
Cc1ccc(S(=O)(=O)CCC(=O)c2ccc(O)cc2O)cc1 | 98* | 0 | -2 | -8 | 0 | -13
COc1cccc(NC(=O)CSc2ncnc3c2cnn3Cc2ccccc2)c1 | 90* | 0 | -2 | -8 | -1 | -14
COc1ccc(CC2(CO)CCN(C(C)Cc3ccc(Cl)cc3)CC2)cc1 (centres undefined) | -4 | 0 | -1 | 0 | 0 | 142
CSc1sc(C#N)c2c1/C(=N\O)CCC2 | -5 | 0 | 2 | 6 | 1 | 2
Fc1ccc(-n2nnc(-c3cccnc3)n2)cc1 | nt | nt | 12 | nt | -7 | 39
CCOc1ccc(C(=O)N/N=C(\c2ccccc2)c2ccccn2)cc1 | 0 | 0 | 8 | 9 | 0 | -4
O=C(c1ccc(CS(=O)(=O)c2ccc(Br)cc2)o1)N1CCCC1 | 96* | 0 | -3 | -12 | 0 | 1
O=C(CSc1nc2ccccc2c(=O)n1-c1ccc(F)cc1F)c1c[nH]c2ccccc12 | -6 | 0 | 12 | 3 | 0 | -13
COc1cc(OC)cc(N2C(=O)CC(N3CCC(C(=O)N4CCCCC4)CC3)C2=O)c1 (centres undefined) | -18 | 0 | nt | -7 | 0 | 298*
COc1ccc(-n2cc(-c3ccc(Cl)cc3)[nH]c2=S)cc1 | -1 | 0 | 42 | -5 | 1 | -10
Fc1ccc(-c2nnc(SCc3ncc(-c4ccccc4)o3)n2CC2CCCO2)cc1 (centres undefined) | nt | 0 | 0 | -1 | 0 | -13
O=C(OCC(=O)N1CCOCC1)c1c(Cl)ccc(Cl)c1Cl | -7 | 0 | 48* | 35 | 1 | -11
Cc1cc(OCC(O)CN2CCN(c3ccccn3)CC2)cc(C)c1Cl (centres undefined) | -36 | 0 | -1 | 0 | -1 | 66
SMILES | ALR H2O2 inh | Efflux pump inh | AHR act | VLA-4 inh | A1 inh | Mot1-301 SUMO
Cc1cn(CCC(=O)Nc2ccc(N3CCOCC3)cc2)c2ccccc12 | 82* | 0 | 12 | 12 | -1 | 3
COC(=O)CCSCC(=O)Nc1ccc(C)c(S(=O)(=O)N2CCCCC2)c1 | 99* | 0 | 0 | -4 | -1 | 0
CCN(CC(=O)Nc1c(F)cccc1F)C(=O)Cc1ccc2c(c1)OCCO2 | -7 | 0 | -1 | -6 | 1 | 1
Cc1nc(SCc2nc3c(C)cccc3[nH]2)c2oc3ccccc3c2n1 | -4 | 0 | 16 | 5 | 0 | 19
O=C1NCCCC2c3c(cc(Br)c(O)c3Br)OC12N1CCCCC1 (centres undefined) | 99* | 0 | 1 | -1 | 0 | -3
COC(=O)Cc1nc(Nc2ccccc2)sc1C | 99* | 0 | -1 | -2 | 1 | 15
COc1ccc(Cc2nnc3sc(SCC(=O)Nc4ccccc4)nn3c2=O)cc1OC | 64 | 0 | 0 | -4 | 1 | -7
CC/C(O)=C1\C(=O)CC(c2ccccc2)CC1=NCCC(=O)O (centres undefined) | -3 | 0 | -2 | 12 | 0 | -3
CC(=O)Nc1ccc(Nc2nc(-c3ccccc3)nc3ccccc23)cc1 | 99* | 0 | 46 | 6 | -1 | 4
O=C(COc1coc(CN2CCN(c3ccccc3F)CC2)cc1=O)NC1CCCC1 | -1 | 0 | -2 | -5 | 1 | -20
O=C(/C=C/c1ccccc1)NC(=S)NNC(=O)c1ccco1 | 25 | 0 | 4 | -8 | 0 | -17
CN(C)S(=O)(=O)c1cccc(-n2sc3ccccc3c2=O)c1 | nt | 136* | 3 | 21 | -2 | -5
CCN(CC)C(=O)c1ccc(C(=O)Nc2ccc(F)cc2)cc1 | nt | 0 | 1 | 11 | -8 | 0
CCC(C)[C@@H](N)C(=O)N/N=C/c1cccc2nccnc12 (some centres undefined) | -9 | 0 | 70* | -1 | 2 | -12
N#C/C(=C(/O)CSc1ccccn1)c1nc2ccccc2s1 | 82* | 0 | 51* | -47 | -2 | nt
Clc1cc(Cl)c(Cl)c(Cl)c1Cl | -5 | 0 | 1 | 7 | 1 | -3
O=C(ONc1ccc(N=NC(=O)c2ccccc2O)cc1)c1ccccc1 | 98* | 0 | 6 | 7 | -14 | 208
CCOCCCNC(=O)C1c2ccccc2C(=O)N2CCc3ccccc3C12 (centres undefined) | -15 | 0 | 76* | 4 | 0 | 39
O=C(NN1CC(C(=O)OCc2ccccc2F)CC1=O)c1ccccc1 (centres undefined) | 0 | 0 | 3 | 6 | -1 | 5
